# Records with an inconclusive call do not appear. Values without a mark were called inactive. Calls follow the shape of the dose curve; as a rule, active = well fitted inhibition curve with a large enough effect in the repeat runs; inconclusive = weak or mixed curves, or effect the other way; inactive = no such curve, though single readings can be large or run the other way.
# Biological target: Androgen receptor (Homo sapiens) (UniProt P10275)
# Assay: qHTS assay to identify small molecule antagonists of the androgen receptor (AR) signaling pathway using the MDA cell line (AID 743042; also: nearly all actives have a fitted effect of over 55% in size)
# Conditions: MDA-kb2 AR-luc, MMTV luciferase, R1881 antagonist, 16 h; series mostly up to 70.3 µM; activity change, negative = inhibition: at the top concentration
# Method in brief: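 MDA-kb2 cells (human breast carcinoma, stably carrying an MMTV-luciferase reporter responsive to AR and GR) were plated at 3,000 cells/well and preincubated 5 hr at 37C, then given compound plus R1881 agonist for 16 h. ONE-Glo luminescence was read.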
# % is scaled to controls: 0 for no effect and ±100 for the full control effect.
# Chain of Androgen receptor (Homo sapiens) (P10275 whole entry, looked up): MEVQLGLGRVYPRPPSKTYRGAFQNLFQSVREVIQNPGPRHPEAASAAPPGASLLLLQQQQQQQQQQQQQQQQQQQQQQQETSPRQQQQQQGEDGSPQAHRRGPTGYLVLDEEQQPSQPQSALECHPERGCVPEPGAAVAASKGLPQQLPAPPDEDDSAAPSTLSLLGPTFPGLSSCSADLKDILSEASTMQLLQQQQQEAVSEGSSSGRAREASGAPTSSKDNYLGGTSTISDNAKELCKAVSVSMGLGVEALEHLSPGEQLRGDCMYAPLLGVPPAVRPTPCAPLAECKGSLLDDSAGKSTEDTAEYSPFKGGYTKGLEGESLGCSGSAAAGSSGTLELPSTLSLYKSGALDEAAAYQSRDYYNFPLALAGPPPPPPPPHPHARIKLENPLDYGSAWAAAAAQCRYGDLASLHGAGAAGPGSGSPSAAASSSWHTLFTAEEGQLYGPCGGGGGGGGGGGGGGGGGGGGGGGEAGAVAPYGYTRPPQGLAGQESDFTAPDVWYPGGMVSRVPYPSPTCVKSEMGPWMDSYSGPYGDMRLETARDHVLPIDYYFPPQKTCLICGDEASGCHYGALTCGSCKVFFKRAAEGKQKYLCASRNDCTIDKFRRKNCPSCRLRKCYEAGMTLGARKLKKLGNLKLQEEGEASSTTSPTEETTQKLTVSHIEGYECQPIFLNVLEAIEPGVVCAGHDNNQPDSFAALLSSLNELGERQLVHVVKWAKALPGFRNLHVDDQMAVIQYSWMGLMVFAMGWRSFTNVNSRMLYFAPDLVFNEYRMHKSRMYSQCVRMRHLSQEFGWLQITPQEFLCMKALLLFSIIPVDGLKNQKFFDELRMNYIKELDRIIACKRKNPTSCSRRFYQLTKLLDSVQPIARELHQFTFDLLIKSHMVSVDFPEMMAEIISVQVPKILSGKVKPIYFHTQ
row,Compound,"activity change, negative = inhibition"
1,CCCCCCCCN(C)CCCCCCCC,6.41% [at 95 µM]
2,CC1=CCC2C(C1)C2(C)C (centres undefined),22.6%
3,OCCN1C[C@H](O)[C@@H](O)[C@H](O)[C@H]1CO,-0.43%
4,NC1CCN(c2cccc(Cl)n2)CC1,-2.82%

# Source: PubChem BioAssay (Tox21)
